Source: PubChem BioAssay (EPA / NIEHS)
Where “and” joins values, the source holds several entries; their conditions need not be identical. Equal entries are not always repeated. Where a structure was tested more than once in an assay, its records may differ in their call. Calls of active or inactive are those of the source. The calls were made as follows: active = hit-call score of the fitted dose curve at least 0.9, where 1 is the maximum; inactive = score below 0.9.

Legend:
[1] = read-out: Interleukin-1 alpha (IL1a), IL1A (gene 3552); assay: BSK_KF3CT_IL1a: BioMAP Diversity Plus: KF3CT Assay for Interleukin-1 alpha (IL1a) Biomarker Activity (AID 2283070); details: primary human keratinocytes with fibroblasts; actives raise or lower the signal
Procedure, shortened: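 Primary skin co-culture (keratinocytes, foreskin fibroblasts), 24 h exposure; ELISA for IL-1a; bidirectional curve fit vs DMSO.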

[2] = read-out: TIMP metallopeptidase inhibitor 2 (TIMP2), TIMP2 (gene 7077); assay: BSK_KF3CT_TIMP2: BioMAP Diversity Plus: KF3CT Assay for TIMP metallopeptidase inhibitor 2 (TIMP2) Biomarker Activity (AID 2283071); details: primary human keratinocytes with fibroblasts; actives raise or lower the signal
Procedure, shortened: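 Chemicals were dosed onto human skin primary co-cultures of keratinocytes and foreskin fibroblasts, and TIMP-2 was measured by ELISA after 24 hours. Activity in either direction was fitted relative to DMSO.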

[3] = read-out: Transforming growth factor beta 1 (TGFb1), TGFB1 (gene 7040); assay: BSK_KF3CT_TGFb1: BioMAP Diversity Plus: KF3CT Assay for Transforming growth factor beta 1 (TGFb1) Biomarker Activity (AID 2283072); details: primary human keratinocytes with fibroblasts; actives raise or lower the signal
Procedure, shortened: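 KF3CT co-culture (keratinocytes + fibroblasts), 24 h exposure → TGF-b1 ELISA → bidirectional fit, DMSO = baseline. Parallel SRB total-protein staining (0.1% SRB, 10% TCA fixation, 560 nm) for cytotoxicity.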

[4] = read-out: C-C motif chemokine 2 (Homo sapiens) (UniProt P13500); assay: BSK_KF3CT_MCP1: BioMAP Diversity Plus: KF3CT Assay for Monocyte Chemoattractant Protein 1 (MCP1/CCL2) Biomarker Activity (AID 2283073); details: primary human keratinocytes with fibroblasts; actives raise or lower the signal
Procedure, shortened: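 Biomarker MCP-1 is measured by ELISA in primary human keratinocytes co-cultured with foreskin fibroblasts, 24 h after chemical treatment; DMSO serves as the negative control and activity baseline.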

[5] = read-out: Matrix Metallopeptidase 9 (MMP9), MMP9 (gene 4318); assay: BSK_KF3CT_MMP9: BioMAP Diversity Plus: KF3CT Assay for Matrix Metallopeptidase 9 (MMP9) Biomarker Activity (AID 2283074); details: primary human keratinocytes with fibroblasts; actives raise or lower the signal;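 as to AC50: MMP9 protein level quantified by ELISA in the co-culture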
Procedure, shortened: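 ELISA read-out of MMP-9 at 24 h post-dosing in a co-culture of human skin keratinocytes and foreskin fibroblasts. Gain or loss of signal was fitted in both directions against DMSO.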

[6] = read-out: urokinase plasminogen activator (uPA), PLAU (gene 5328); assay: BSK_KF3CT_uPA: BioMAP Diversity Plus: KF3CT Assay for urokinase plasminogen activator (uPA) Biomarker Activity (AID 2283075); details: primary human keratinocytes with fibroblasts; actives raise or lower the signal
Procedure, shortened: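 Skin co-culture (keratinocytes + foreskin fibroblasts), human primary; 24 h post-dose; uPA by ELISA; gain/loss fit vs DMSO baseline.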

[7] = read-out: CD40, CD40 (gene 958); assay: BSK_LPS_CD40: BioMAP Diversity Plus: LPS Assay for CD40 Biomarker Activity (AID 2283076); details: primary human HUVEC with PBMC; actives raise or lower the signal
Procedure, shortened: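 Using a multiplexed primary human co-culture (umbilical vein endothelium plus PBMC), CD40 was read by ELISA 24 h after dosing, with cytotoxicity tracked by sulforhodamine B staining of parallel cultures and activity fitted bidirectionally versus DMSO.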

[8] = read-out: Interleukin-8 (IL8), CXCL8 (gene 3576); assay: BSK_LPS_IL8: BioMAP Diversity Plus: LPS Assay for Interleukin-8 (IL8) Biomarker Activity (AID 2283078); details: primary human HUVEC with PBMC; actives raise or lower the signal
Procedure, shortened: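 In this LPS system, chemical-treated human umbilical vein endothelium/PBMC co-cultures were harvested at 24 h for IL-8 ELISA.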

[9] = BSK_LPS_SRB: Viability Assessment in the BioMAP Diversity Plus: LPS Assay (AID 2283079); details: primary human HUVEC with PBMC;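 also: total protein by sulforhodamine B absorbance as a cytotoxicity measure; measured one day after compound addition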
Procedure, shortened: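 Cytotoxicity endpoint in human endothelial–PBMC co-culture: 24 h exposure, then SRB (0.1%) staining, 560 nm read.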

[10] = read-out: Interleukin-1 alpha (IL1a), IL1A (gene 3552); assay: BSK_LPS_IL1a: BioMAP Diversity Plus: LPS Assay for Interleukin-1 alpha (IL1a) Biomarker Activity (AID 2283080); details: primary human HUVEC with PBMC; actives raise or lower the signal
Procedure, shortened: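 Primary human HUVEC and PBMC co-culture stimulated with LPS is dosed and harvested at 24 h. Both increases and decreases in ELISA-measured IL-1a are scored relative to DMSO.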

[11] = read-out: Monocyte Chemoattractant Protein-1 (MCP1), CCL2 (gene 6347); assay: BSK_LPS_MCP1: BioMAP Diversity Plus: LPS Assay for Monocyte Chemoattractant Protein-1 (MCP1) Biomarker Activity (AID 2283081); details: primary human HUVEC with PBMC; actives raise or lower the signal;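 as to AC50: secreted MCP-1 protein quantified by ELISA in culture supernatant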
Procedure, shortened: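 Values derive from bidirectional fitting against DMSO of ELISA-measured MCP-1 in a human primary endothelial and mononuclear cell co-culture, 24 h after chemical addition under LPS activation.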

[12] = BSK_LPS_PGE2: BioMAP Diversity Plus: LPS Assay for Prostaglandin E2 (PGE2) Biomarker Activity (AID 2283082); details: primary human HUVEC with PBMC; actives raise or lower the signal;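 as to AC50: secreted prostaglandin E2 measured by ELISA in LPS-stimulated co-culture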
Procedure, shortened: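 Compounds were added to the LPS co-culture of endothelium and PBMC, and PGE2 was measured by ELISA after 24 h. Responses in either direction were fitted with DMSO as baseline.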

[13] = read-out: Macrophage colony-stimulating factor (MCSF), CSF1 (gene 1435); assay: BSK_LPS_MCSF: BioMAP Diversity Plus: LPS Assay for Macrophage colony-stimulating factor (MCSF) Biomarker Activity (AID 2283083); details: primary human HUVEC with PBMC; actives raise or lower the signal
Procedure, shortened: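 Bidirectional fit versus DMSO of ELISA-measured M-CSF in co-cultured human umbilical vein endothelial cells and PBMC, sampled 24 h after dosing.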

[14] = read-out: Tissue Factor, F3 (gene 2152); assay: BSK_LPS_TissueFactor: BioMAP Diversity Plus: LPS Assay for Tissue Factor Biomarker Activity (AID 2283084); details: primary human HUVEC with PBMC; actives raise or lower the signal
Procedure, shortened: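 Read-out: CD142 ELISA, 24 h. System: LPS-driven human endothelial/PBMC co-culture. Analysis: up- or down-signal fitted against DMSO.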

[15] = read-out: Tumor necrosis factor (Homo sapiens) (UniProt P01375); assay: BSK_LPS_TNFa: BioMAP Diversity Plus: LPS Assay for Tumour Necrosis Factor alpha (TNFa) Biomarker Activity (AID 2283085); details: primary human HUVEC with PBMC; actives raise or lower the signal;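 as to AC50: TNFa protein level quantified by ELISA in the co-culture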
Procedure, shortened: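 Cells (umbilical vein endothelium plus peripheral blood mononuclear cells) were dosed with chemical, incubated 24 h, then TNFa was quantified by ELISA; values derive from bidirectional fitting with DMSO as baseline.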

[16] = read-out: CD38, CD38 (gene 952); assay: BSK_SAg_CD38: BioMAP Diversity Plus: SAg Assay for CD38 Biomarker Activity (AID 2283087); details: primary human HUVEC with PBMC; actives raise or lower the signal
Procedure, shortened: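 CD38 quantified by ELISA (fluorescence) in a superantigen-activated endothelial cell–PBMC co-culture at 24 h post-dose. Activity fitted in both directions relative to DMSO; parallel SRB and Alamar Blue cytotoxicity read-outs.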

[17] = read-out: CD40, CD40 (gene 958); assay: BSK_SAg_CD40: BioMAP Diversity Plus: SAg Assay for CD40 Biomarker Activity (AID 2283088); details: primary human HUVEC with PBMC; actives raise or lower the signal
Procedure, shortened: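 Endpoint derived by fitting increases or decreases versus DMSO controls. CD40 is detected by fluorescence ELISA in a human vascular co-culture of endothelium and PBMC at 24 h.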

[18] = read-out: CD69, CD69 (gene 969); assay: BSK_SAg_CD69: BioMAP Diversity Plus: SAg Assay for CD69 Biomarker Activity (AID 2283089); details: primary human HUVEC with PBMC; actives raise or lower the signal;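 as to AC50: cell surface CD69 protein quantified by ELISA with fluorescence detection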
Procedure, shortened: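 Primary human vascular co-culture (umbilical vein endothelium with peripheral blood mononuclear cells) exposed to test chemical for 24 h. CD69 levels quantified by fluorescence ELISA; DMSO served as negative control for bidirectional fitting.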

[19] = read-out: E-selectin (Homo sapiens) (UniProt P16581); assay: BSK_LPS_Eselectin: BioMAP Diversity Plus: LPS Assay for Eselectin Biomarker Activity (AID 2283077); details: primary human HUVEC with PBMC; actives raise or lower the signal
Procedure, shortened: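 Dose chemical onto LPS-driven HUVEC/PBMC co-culture; after 24 h, run ELISA for E-selectin; fit up- and down-going responses relative to DMSO control.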

[20] = read-out: Vascular cell adhesion molecule 1 (VCAM1), VCAM1 (gene 7412); assay: BSK_LPS_VCAM1: BioMAP Diversity Plus: LPS Assay for Vascular cell adhesion molecule 1 (VCAM1) Biomarker Activity (AID 2283086); details: primary human HUVEC with PBMC; actives raise or lower the signal
Procedure, shortened: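 Cells are dosed in an LPS-stimulated endothelial/mononuclear co-culture and, after 24 h, VCAM-1 is quantified by ELISA. Activity in either direction is fitted relative to the DMSO negative control.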

Measured: AC50

Tumor necrosis factor (Homo sapiens), sequence (P01375 whole entry, looked up): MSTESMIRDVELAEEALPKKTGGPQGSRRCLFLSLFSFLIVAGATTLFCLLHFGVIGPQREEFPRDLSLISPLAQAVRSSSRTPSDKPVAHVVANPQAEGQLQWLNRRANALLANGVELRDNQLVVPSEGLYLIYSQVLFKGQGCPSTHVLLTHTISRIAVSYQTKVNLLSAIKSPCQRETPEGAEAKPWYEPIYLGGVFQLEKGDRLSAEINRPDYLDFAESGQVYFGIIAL
E-selectin (Homo sapiens), sequence (P16581 whole entry, looked up): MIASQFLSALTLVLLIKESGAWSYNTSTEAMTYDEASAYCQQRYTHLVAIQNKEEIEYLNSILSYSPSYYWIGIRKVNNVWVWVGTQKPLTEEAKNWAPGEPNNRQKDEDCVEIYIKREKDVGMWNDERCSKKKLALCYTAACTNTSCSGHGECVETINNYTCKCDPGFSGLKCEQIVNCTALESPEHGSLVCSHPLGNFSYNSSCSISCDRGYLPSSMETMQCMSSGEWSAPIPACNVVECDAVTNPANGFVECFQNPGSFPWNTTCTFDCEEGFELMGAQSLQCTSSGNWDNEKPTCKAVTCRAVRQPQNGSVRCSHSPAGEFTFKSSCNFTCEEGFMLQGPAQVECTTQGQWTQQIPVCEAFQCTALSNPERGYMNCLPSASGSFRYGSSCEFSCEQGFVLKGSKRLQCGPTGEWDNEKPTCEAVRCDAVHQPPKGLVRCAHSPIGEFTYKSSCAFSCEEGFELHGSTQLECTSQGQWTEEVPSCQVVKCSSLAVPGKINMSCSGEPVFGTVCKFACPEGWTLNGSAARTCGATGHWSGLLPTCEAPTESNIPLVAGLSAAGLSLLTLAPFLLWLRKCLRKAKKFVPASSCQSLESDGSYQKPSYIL

O=C(Cl)c1c(Cl)c(Cl)c(C(=O)Cl)c(Cl)c1Cl
inactive: [1] | [2] | [3] | [4] | [5] | [6] | [7] | [8] | [9] | [10] | [11] | [12] | [13] | [14] | [15] | [16] | [17] | [18]

C=CCCCCCCCCC=O
inactive: [1] | [3] | [4] | [5] | [6] | [7] | [19] | [8] | [9] | [10] | [11] | [12] | [13] | [14] | [15] | [16] | [17] | [18]

COC(OC)(C(=O)c1ccccc1)c1ccccc1
inactive: [1] | [2] | [3] | [4] | [5] | [6] | [7] | [9] | [11] | [12] | [13] | [14] | [15] | [16] | [17] | [18]
active: [8] 0.016 µM | [10] 38.7 nM

COc1ccc(C(=O)/C(Br)=C\C(=O)O)cc1
active: [1] 20 µM and 24.8 µM | [2] 20 µM | [3] 20 µM and 6.52 µM | [4] 33 µM and 35 µM | [5] 25.6 µM and 23.3 µM | [6] 31.7 µM | [7] 10.2 µM and 16 µM | [8] 20 µM | [9] 27.9 µM and 31 µM | [10] 20 µM and 17 µM | [11] 31.3 µM and 27.4 µM | [12] 7.75 µM and 6.87 µM | [13] 12.8 µM and 20 µM | [14] 20 µM and 14.1 µM | [15] 14.3 µM and 28.4 µM | [16] 22.3 µM and 20 µM | [17] 20 µM and 23.6 µM | [18] 15.6 µM and 15.7 µM
inactive: [6]

COc1ccc(C(=O)c2ccccc2)c(O)c1
active: [5] 20 µM | [12] 4.59 µM
inactive: [1] | [3] | [4] | [6] | [7] | [19] | [8] | [9] | [10] | [11] | [13] | [14] | [15] | [20] | [17] | [18]

O=C1CCCCCCCCCCC1
inactive: [1] | [2] | [3] | [4] | [5] | [6] | [7] | [19] | [8] | [9] | [10] | [11] | [12] | [13] | [14] | [15] | [20] | [17] | [18]

CC1(C)CC(O)CC(C)(C)N1[O]
inactive: [1] | [2] | [3] | [4] | [5] | [6] | [7] | [8] | [9] | [10] | [11] | [12] | [13] | [14] | [15] | [20] | [17] | [18]
